Source: PubChem BioAssay (several laboratories)
Rows were chosen to be rich in hits. Some 22% of all compounds tested hit in one or more screens of this group.
CYP2C9 inh = blockers of cytochrome P450 2C9 activity – biochemical, luminescence, ADME assay, primary screen; CYP2C9 Supersomes, luciferin-H conversion; hit rate 20% among 96,000; inhibition, % at 5 µM;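 active means blocking of liver enzyme CYP2C9 beyond about 50% at 5 µM, limit read from the data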
Measles CPE = compounds protecting cells from measles virus cytopathic effect, primary screen, measles RdRp inhibitor project, single point, MLSMR library, absorbance; Measles virus-infected cells, CPE protection; protection (pct of control), % at 4 µM; hit rate 1.5% among 140,000; AID 841, 2007; in the data active means protection mostly above about 24%, no sharp cut-off; inactive means mostly below about 26%
CYP2C19 act = human CYP2C19 activators, primary screen, biochemical, luminescence; recombinant CYP2C19, luciferin-H EGE luminescence; active compounds read high; 0 = fully inhibited enzyme, 1 = untreated enzyme; activation factor at 5 µM; 96,000 tested, under 10 active; Cytochrome P450 2C19 (Homo sapiens), P33261;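 active means activation factor of at least 2 at 5 µM in the primary screen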;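 further: 0 = wells with 2.5 mM tranylcypromine and 1 = vehicle-only wells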
Target sequence (P33261 whole entry, looked up): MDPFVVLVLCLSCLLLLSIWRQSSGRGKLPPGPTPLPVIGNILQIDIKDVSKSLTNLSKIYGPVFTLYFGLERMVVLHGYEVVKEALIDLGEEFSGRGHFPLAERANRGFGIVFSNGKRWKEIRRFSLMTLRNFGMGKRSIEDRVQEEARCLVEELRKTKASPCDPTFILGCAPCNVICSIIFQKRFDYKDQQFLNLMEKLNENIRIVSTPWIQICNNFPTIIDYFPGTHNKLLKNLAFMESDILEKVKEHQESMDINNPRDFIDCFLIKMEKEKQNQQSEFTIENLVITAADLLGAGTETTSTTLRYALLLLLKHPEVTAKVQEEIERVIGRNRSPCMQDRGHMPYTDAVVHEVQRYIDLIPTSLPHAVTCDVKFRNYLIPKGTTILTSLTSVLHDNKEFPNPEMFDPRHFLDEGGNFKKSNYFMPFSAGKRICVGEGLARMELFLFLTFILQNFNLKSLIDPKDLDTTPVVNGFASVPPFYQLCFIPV
CYP2C9 activ = human CYP2C9 activators, primary screen, biochemical, luminescence; recombinant CYP2C9, luciferin-H conversion; active compounds read high; factor 1 = untreated enzyme, 0 = blocked; Cytochrome P450 2C9 (Homo sapiens), P11712; hit rate 1.4% among 96,000; activation factor at 5 µM;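 active means activation factor of 2 or more for CYP2C9 at a 5 µM dose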;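 further: 0 = sulfaphenazole-blocked wells and 1 = vehicle-only wells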
CYP2C19 inhib = blockers of cytochrome P450 2C19 activity – biochemical, luminescence, ADME assay, primary screen. hit rate 21% among 96,000. inhibition, % at 5 µM. CYP2C19 Supersomes, luciferin-H EGE luminescence, 30 min. P33261;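 active means CYP2C19 inhibition above a set limit at 5 µM in the primary screen, cut at about 50% in these data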;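 further: plate controls were negative control wells for no effect and 2.5 mM tranylcypromine positive control for full effect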
Numbers without * were called inactive; nt = no result given.

SMILES	CYP2C9 inh	Measles CPE	CYP2C19 act	CYP2C9 activ	CYP2C19 inhib
CCOC(=O)N1CCN(CC(O)c2ccc3cc[nH]c3c2)CC1 (stereo not drawn)	4.2	34.2	0	1	95.6*
Cc1ccc(OCC(=O)N(Cc2ccc(N(C)C)cc2)C2CCS(=O)(=O)C2)cc1 (stereo not drawn)	68.3*	5.6	0.5	0.3	54.5*
Cn1c(SCC(=O)NCCc2ccccc2)nnc1-c1ccco1	-14.6	6.1	1.1	1.1	-6.7
Cc1nnc(NC(=O)CCC(=O)N2CCN(CCc3ccccc3)CC2)s1	2.0	nt	1	1	2.4
C=CCOC(=O)C1=C(C)OC(N)=C(C#N)C1c1ccc2c(c1)OCO2 (stereo not drawn)	97.7*	11.0	0	0	100.0*
O=C(OCC(=O)N1CCN(C(=O)c2ccco2)CC1)c1sc2ccccc2c1Cl	14.8	4.7	0.8	0.9	23.3
c1ccc(N2CCN(c3ncccn3)CC2)cc1	26.3	3.0	0.7	0.7	29.0
CN1CCN(c2ccc(C(=O)c3ccc(F)cc3)cc2)CC1	5.9	20.4	0.5	0.9	51.6*
O=S(=O)(Nc1cccc(C(F)(F)F)c1)c1cnc[nH]1	100.0*	9.4	0	0	97.7*
O=C(Cn1c(C(=O)N2CCN(C3CCCC3)CC2)cc2sccc21)c1ccccc1	39.9	7.2	0.2	0.6	80.0*
COc1ccc(OC)c(S(=O)(=O)N2CCC(C(=O)N3CCN(Cc4ccccc4)CC3)CC2)c1	54.9*	6.9	0.6	0.5	41.7
CCCN1Cc2cccc(C(=O)Nc3ccc4c(c3)OCO4)c2C1=O	59.8*	18.8	0.9	0.4	10.0
CCn1c2ccccc2c2cc(NC(C)=O)ccc21	29.7	15.5	0	0.7	98.5*
CC(Oc1ccccc1)c1ccnn1S(=O)(=O)c1ccccc1 (stereo not drawn)	63.6*	4.0	0.6	0.4	43.1
COc1ccc(SCC(=O)c2cc(C)c(OC(=S)N(C)C)c(C)c2)cc1	44.9	32.1	0.1	0.6	87.2*
Clc1cccc(CON/C=N/c2ncnc3sccc23)c1	50.5*	6.7	0.2	0.5	80.5*
CC1CCCN(CC(=O)Nc2cccc([N+](=O)[O-])c2)C1 (stereo not drawn)	nt	31.6*	nt	nt	nt
COc1cc(C(=O)NCc2nnc(SCC(=O)N3CCc4ccccc43)o2)cc(OC)c1OC	78.7*	6.4	0.4	0.2	63.6*
Fc1ccc(-n2cc(-c3ccccc3)c3c(NN4CCOCC4)ncnc32)cc1	nt	5.2	nt	nt	nt
CC1(C)CC(=O)CC(C2(O)C(=O)N(Cc3ccccc3)c3ccccc32)O1 (stereo not drawn)	1.4	16.2	0.8	1	17.4
CC1(C)Cc2nc3sc4c(N(CCO)CCO)ncnc4c3cc2CO1	-3.0	7.8	1.1	1	-12.3
O=C1CN(C(=O)c2ccc(Br)o2)C(c2ccc(F)cc2)c2cc(Cl)ccc2N1 (stereo not drawn)	73.4*	17.6	0.6	0.3	35.8
O=c1[nH]c2ccc(S(=O)(=O)N3CCCCC3)cc2[nH]1	-19.3	12.7	1.1	1.2	-9.5
O=C(COc1cccc2cccnc12)NCC(F)(F)F	0.0	9.7	0.8	1	22.8
CCOC(=O)N1CCN(S(=O)(=O)c2ccc3c(c2)CCN3C(=O)C2CC2)CC1	-1.7	7.6	0.8	1	17.9
SMILES	CYP2C9 inh	Measles CPE	CYP2C19 act	CYP2C9 activ	CYP2C19 inhib
CC(C)OC(=O)c1ccc(S(N)(=O)=O)o1	nt	11.9	nt	nt	nt
CCCn1c(SCCc2ccccc2)nc2c1c(=O)[nH]c(=O)n2C	58.6*	22.8	0.5	0.4	50.2*
Cc1ccccc1-n1c(SCC(=O)c2cc(C)n(C)c2C)nnc1-c1cccnc1	62.3*	3.3	0.3	0.4	67.2*
CC(C)CCNC(=O)C(Cc1ccccc1)NS(=O)(=O)c1ccc2c(c1)c(=O)n(C)c(=O)n2C (stereo not drawn)	37.7	28.8	0.7	0.6	33.9
CCCCN(CC(=O)Nc1c(C)cccc1CC)C(=O)SCC	48.9	31.8	0.3	0.5	70.8*
CCCCNC(=O)c1onc(CSc2ccc(C)c(C)c2)c1C(=O)O	82.8*	6.7	0.9	0.2	13.6
CC(=O)NCC(=O)OCC(=O)c1ccc(C)c(C)c1	-12.7	12.3	0.8	1.1	20.3
CC(C)c1[nH]c(=O)c(C#N)c2c1CSC(C)(C)C2	2.8	3.3	0.3	1	71.2*
O=c1c2cc(N3CCOCC3)ccc2[nH]c(=S)n1Cc1ccc(Cl)cc1	57.9*	8.4	0.8	0.4	19.6
COC(=O)COc1ccc2c(-c3cccc([N+](=O)[O-])c3)cc(=O)oc2c1	nt	6.8	nt	nt	nt
N#Cc1cccc(C(c2nnnn2CCc2ccccc2)N2CCN(C3CCCCC3)CC2)c1 (stereo not drawn)	-4.6	7.0	0.9	1	8.5
O=C(NC(C(=O)c1ccccc1)N1CCOCC1)c1cccs1 (stereo not drawn)	96.3*	17.3	0.1	0	94.0*
Clc1ccc(-n2nnnc2SCc2c(-c3ccccc3)nc3sccn23)cc1	89.0*	7.5	0.8	0.1	24.9
COc1cc(-c2nn3c(Cc4ccccc4)nnc3s2)cc(OC)c1OC	69.6*	5.8	0.5	0.3	52.9*
COc1ccc(C2=NOC(C(=O)O)C2)cc1 (stereo not drawn)	-7.3	1.5	1.2	1.1	-17.5
CN(C)c1ccc(Sc2nnc(NC(=O)Nc3ccc(Cl)cc3Cl)s2)cc1	nt	25.9	nt	nt	nt
CC(CCc1ccccc1)NC(=O)C(Cc1ccccc1)NS(=O)(=O)c1cccs1 (stereo not drawn)	79.4*	14.6	0.2	0.2	75.8*
O=C(CCc1ccccc1)Nc1ccc2c(c1)OCCO2	20.2	15.0	1	0.8	4.6
Cc1ccc(CNc2oc(-c3ccco3)nc2S(=O)(=O)c2ccccc2)cc1	nt	4.8	nt	nt	nt
Cc1cccc(C(=O)c2c(N)sc3c2CCCC3)c1	nt	9.7	nt	nt	nt
Clc1cccc(Cl)c1-c1nnc2ccc(N3CCOCC3)nn12	67.8*	28.4	0.5	0.3	52.1*
O=C(C1CCN(S(=O)(=O)c2cccs2)CC1)N1CCN(c2ccccc2)CC1	2.9	3.1	1.1	1	-6.5
O=C(Nc1ccccc1)N1CCn2c1nc1ccccc12	65.6*	5.5	0.8	0.3	17.6
COc1cccc(C(C(=O)NC2CCCCC2)N(C(=O)c2ccco2)c2ccc(-n3cnnn3)c(C)c2)c1 (stereo not drawn)	nt	8.5	nt	nt	nt
NC(=O)SCC(=O)Nc1ccc(Cl)cc1	51.4*	4.2	0.6	0.5	36.3
CCC(C)C1C(C#N)=C(N)Oc2n[nH]c(C)c21 (stereo not drawn)	nt	-0.4	nt	nt	nt
Cc1ccc(-c2cnc(-c3ccncc3)o2)cc1	63.5*	5.9	0	0.4	98.0*
Nc1nc(CSc2nnnn2-c2ccc(Cl)cc2)nc(N2CCOCC2)n1	1.9	8.2	1	1	-0.7
COC(=O)c1cn(CCOc2ccccc2F)c2ccccc12	99.4*	3.2	0	0	97.7*
O=S(=O)(c1ccccc1)C1(S(=O)(=O)c2ccccc2)CCCC1	57.8*	10.5	0	0.4	97.8*
